Tests used:
Format in all cases: functional
[1] = test system: Plasmodium falciparum; test: GSK_TCMDC: Inhibition of Plasmodium falciparum 3D7 in whole red blood cells, using parasite LDH activity as an index of growth. Test compounds present at 2uM
[2] = test system: Plasmodium falciparum; test: GSK_TCMDC: Inhibition of Plasmodium falciparum Dd2 in whole red blood cells, using parasite LDH activity as an index of growth. Test compounds present at 2uM
[3] = test system: HepG2; test: GSK_TCMDC: Percent inhibition of human HepG2 cell line. Test compounds present at 10uM.

| Structure (SMILES) | Inhibition [1] | Inhibition [2] | Inhibition [3] |
| --- | --- | --- | --- |
| CCCNC(=O)CN1CN(c2ccccc2)C2(CCN(C(=O)c3ccc(C(C)(C)C)cc3)CC2)C1=O | 99% | 98% | 0% |
| Cc1cccc(CNc2nc(C)cc(N[C@@H](CC(C)C)C(=O)NCc3cccc(F)c3)n2)c1.O=C(O)C(F)(F)F | 91% | 32% | 13% |
| CCCC(CNCc1cccc(OC(F)(F)F)c1)CNc1cc(=O)c2ccccc2[nH]1 (stereo not given) | 100% | 95% | 0% |
| CC(C)Cn1c(Sc2ccc(C#N)c([N+](=O)[O-])c2)nnc1-c1cccs1 | 90% | 32% | 9% |
| O=C(/C=C/c1ccc(Cl)c(Cl)c1)NCCCCCCN1CCN(C(=O)Nc2ccc(F)c(Cl)c2)CC1 | 86% | 2% | 40% |
| CCOc1ccccc1NC(=O)C(Sc1nc(C)cc(C)c1C#N)c1ccccc1 (stereo not given) | 99% | 98% | 0% |
| CCc1cccc2c(C#N)cn(CC(=O)Nc3ccc(OC)cc3)c12 | 97% | 76% | 0% |
| COc1cc2nc(NCc3ccc(S(N)(=O)=O)cc3)nc(Nc3ccc(Oc4ccccc4)cc3)c2cc1OC | 100% | 100% | 14% |
| Cc1cccc2nc(-c3cccc(-c4ccc(NC(=O)Cc5c[nH]cn5)cc4)c3)[nH]c12 | 100% | 93% | 4% |
| Cc1ccccc1Nc1nc(Nc2ccccc2)c2ccccc2n1.Cl | 100% | 21% | 19% |
| CS(=O)(=O)CCNCc1nc(-c2ccc3ncnc(Nc4ccc(OCc5cccc(F)c5)c(Cl)c4)c3c2)cs1.Cl | 98% | 34% | 8% |
| Cc1nc(O)c2c(ccc3ccc(CN(C)c4ccc(C(=O)N[C@@H](CCC(=O)O)C(=O)O)cc4)cc32)n1 | 95% | 27% | 42% |
| CCc1nc(N)nc(N)c1-c1cccc(Cl)c1 | 94% | 1% | 60% |
| Cc1nc(-c2ccc(-c3ccc(NC(=O)c4coc5ccc(N6CC(C)N(C)C(C)C6)cc45)cc3)c(C)c2)no1.Cl (stereo not given) | 96% | 46% | 21% |
| CCCCCCCN1CC[C@@H](CCC(O)c2ccnc3ccc(OC)cc23)[C@@H](CC)C1 (stereo not given in full) | 97% | 93% | 34% |
| Cc1ccc(Nc2nc(C)cc(Nc3cccc(C#N)c3)n2)cc1 | 100% | 96% | 14% |
| COc1ccc(-c2cnc3ccc(NCc4ccc(S(N)(=O)=O)cc4)nn23)cc1 | 96% | 99% | 19% |
| COCCNCc1ncsc1-c1ccc2c(Nc3cc(O)ccc3C)ccnc2c1 | 100% | 40% | 9% |
| O=C(NCCCN1CCN(c2cccc(Cl)c2)CC1)c1ccc(-c2nc3cc(Cl)c(Cl)cc3[nH]2)cc1 | 98% | 95% | 3% |
| Cc1[nH]c2ccccc2c1C1CCN(CCCCNC(=O)c2ccc(-c3ccc(C#N)cc3)cc2)CC1 | 100% | 97% | 19% |
| CCc1ccc(C(=O)Nc2cccc(CN3CCCN(Cc4ccc(O)cc4)CC3)c2)cc1.O=C(O)C(F)(F)F | 100% | 74% | 11% |
| COc1ccc2[nH]c(C)cc(=NN=Cc3ccncc3)c2c1 | 100% | 68% | 6% |
| Cc1ccc(-c2nnc(Nc3ccc(CC(N)=O)cc3)c3ccccc23)cc1S(=O)(=O)NCC1CCCO1 (stereo not given) | 83% | 64% | 0% |
| O=C(Nc1ccc(F)c(C(F)(F)F)c1)N[C@H]1CCN(CCCCCNC(=O)C2CC2c2ccc(Cl)c(Cl)c2)C1 (stereo not given in full) | 90% | 0% | 46% |
| CN1CCN(CCCN(C(=O)Nc2cc(C(F)(F)F)cc(C(F)(F)F)c2)c2ccccc2Cc2ccccc2)CC1 | 89% | 92% | 35% |
| CN1CCC(Oc2cc(NC(=O)Nc3ccc(-c4ccncc4)c(Cl)c3)ccc2Cl)CC1 | 99% | 100% | 23% |
| FC(F)(F)c1ccc2[nH]ccc(=NN=Cc3cccnc3)c2c1 | 100% | 40% | 0% |
| CS(=O)(=O)c1ccc(CNCc2ccc(-c3cccc(-c4nc5ccccc5[nH]4)c3)cc2)cc1.O=C(O)C(F)(F)F | 100% | 88% | 17% |
| COc1ccc2nccc([C@@H](O)CN3CCC(NC(=O)c4cccc(C(=O)c5ccccc5)c4)CC3)c2c1 | 99% | 99% | 13% |
| CCc1ccc(C2CCN(CCCCNC(=O)c3ccc(-c4ccc(Cl)cc4)cc3)CC2)c(O)c1 | 100% | 99% | 48% |
